Screening results from PubChem BioAssay.
PHOSPHO1 block = blocks human PHOSPHO1 phosphatase activity | Q8TCT1 | recombinant PHOSPHO1, absorbance phosphatase assay | inhibition, % at 13.3 µM | hit rate 1.1% among 290,000 | AID 1565; in the data active = inhibition above about 60%
Efflux pump mplx = blocks antifungal efflux pumps in multiplex yeast assay; hit rate 0.44% among 330,000; S. cerevisiae Candida pump triplex, Nile Red efflux; inhibition, % at 10 µM;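 active = plate passing quality check with inhibition over a set limit, or well fluorescence over plate mean plus 4 SD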;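 also: Nile Red retained in pooled yeast measured as flow cytometry median fluorescence; 0% = buffer negative control and 100% = Enniatin B positive control; higher means more Nile Red kept so more efflux inhibition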
Cl transport mod = modulators of human KCC2 chloride dependent transport; hit rate 2.2% among 190,000; KCC2 cells, thallium flux FluoZin-2 fluorescence; B-score of Tl+ flux slope (higher = more flux/activation; lower = inhibition) at 10 µM;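 active = thallium flux slope and its plate-corrected score both differing from the plate sample mean at a set confidence after two filtering rounds, in either direction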;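 also: slope of fluorescence scaled to starting intensity during 10 to 20 s after thallium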
Target sequence (Q9H2X9 whole entry, looked up): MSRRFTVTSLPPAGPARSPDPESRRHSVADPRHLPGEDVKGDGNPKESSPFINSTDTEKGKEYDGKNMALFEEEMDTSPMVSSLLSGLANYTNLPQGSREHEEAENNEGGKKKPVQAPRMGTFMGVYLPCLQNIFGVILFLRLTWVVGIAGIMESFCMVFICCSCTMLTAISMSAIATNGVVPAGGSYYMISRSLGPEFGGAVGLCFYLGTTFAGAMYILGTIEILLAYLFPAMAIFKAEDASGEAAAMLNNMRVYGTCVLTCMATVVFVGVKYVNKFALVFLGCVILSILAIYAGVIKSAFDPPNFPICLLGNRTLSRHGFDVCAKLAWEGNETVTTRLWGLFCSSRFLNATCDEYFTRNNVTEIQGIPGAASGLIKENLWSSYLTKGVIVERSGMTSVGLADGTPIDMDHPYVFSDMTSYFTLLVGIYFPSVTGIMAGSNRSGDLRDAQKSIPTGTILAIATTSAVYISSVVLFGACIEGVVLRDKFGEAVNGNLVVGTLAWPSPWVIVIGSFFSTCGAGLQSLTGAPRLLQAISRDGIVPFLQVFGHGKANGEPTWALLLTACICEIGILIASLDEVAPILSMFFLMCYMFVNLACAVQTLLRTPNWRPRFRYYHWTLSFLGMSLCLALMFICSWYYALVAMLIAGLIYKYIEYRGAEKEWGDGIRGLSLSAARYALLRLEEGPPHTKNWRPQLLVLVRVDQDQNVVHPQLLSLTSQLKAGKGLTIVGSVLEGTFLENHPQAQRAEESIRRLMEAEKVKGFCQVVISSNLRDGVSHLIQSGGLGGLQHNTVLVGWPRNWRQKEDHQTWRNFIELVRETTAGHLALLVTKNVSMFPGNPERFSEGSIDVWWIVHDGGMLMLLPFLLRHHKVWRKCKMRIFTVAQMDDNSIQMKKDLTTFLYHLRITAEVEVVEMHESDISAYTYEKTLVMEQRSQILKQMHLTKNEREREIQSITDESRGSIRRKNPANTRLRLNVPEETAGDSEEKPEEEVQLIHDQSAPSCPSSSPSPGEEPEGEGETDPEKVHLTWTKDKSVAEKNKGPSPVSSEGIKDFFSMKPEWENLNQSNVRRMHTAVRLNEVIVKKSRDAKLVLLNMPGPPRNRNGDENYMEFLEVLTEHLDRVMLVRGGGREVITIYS
Calb FLC = C. albicans growth modulation with fluconazole; AID 1979; C. albicans CaCi-2 (fluconazole-resistant clinical isolate) + fluconazole, Alamar Blue growth, 48 h; hit rate 0.57% among 300,000; growth inhibition, % (test concentration not listed);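 active = growth inhibition above about 58% in most replicates, limit read from the data, passing the limit was not always enough; inconclusive = exactly half the replicates above a set limit; inactive = most replicates below a set limit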;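 also: all wells also contain fluconazole at 8 µg/ml as a sub-toxic cotreatment; 0% = median of DMSO wells and 100% = median of geldanamycin control wells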
H9c2 protect = protects H9c2 cardiomyocytes from peroxide injury; H2O2 injury protection, ATPLite, 2 h; protection from H2O2 cell death, % at 20 µM; hit rate 0.63% among 360,000;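 active = compounds giving at least 50% protection of heart cells from peroxide-induced death in the single-dose screen, raw or plate-pattern-corrected value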;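 also: 0% = DMSO wells with peroxide and 100% = DMSO wells without peroxide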
KCC2 secondary = KCC2 (human) modulation, secondary assay; HEK293-KCC2, thallium flux, FluoZin2 fluorescence; hits give high values; normalised thallium flux (F/F0 slope) at 10 µM; AID 1713; hit rate 15% among 3,700; shares compounds with Cl transport mod;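 active = thallium flux slope above the same plate's solvent-only control mean plus 3 SD; inconclusive = the two replicate wells disagree; inactive = no significant difference from solvent-only control wells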
KCC2 bumet counter = bumetanide-insensitive thallium flux in KCC2 cells with ouabain, counter-screen; shares compounds with Cl transport mod; HEK293-KCC2 + bumetanide/ouabain, thallium flux FluoZin2; hits give high values; hit rate 49% among 3,700; normalized thallium flux at 10 µM;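 active = thallium entry rate above the same plate's blocked-transporter control wells by more than 3 SD; inconclusive = the two repeat wells disagree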;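 also: raw slope of fluorescence over initial fluorescence between 10 and 20 s after thallium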
KCC2 sec2 = KCC2 (human) modulation, second secondary assay; shares compounds with Cl transport mod; HEK293-KCC2, thallium flux FluoZin2 fluorescence; actives lie on both sides; F/F0 rise rate, 10–20 s post-thallium; normalized thallium flux at 10 µM; hit rate 23% among 3,700; AID 1715;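 active = thallium flux slope more than 3 SD above or below the plate's solvent-only control mean, mostly below; inconclusive = the two repeat wells disagreed; inactive = no significant shift from solvent-only controls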;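 also: raw slope with 0.1% DMSO as baseline and bumetanide as block control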
HEK counter1 = acts in parental HEK cells, KCC2 counter-screen | hit rate 46% among 3,700 | HEK293 parental cells, thallium flux FluoZin2, ouabain; baseline-ratio fluorescence slope, 10–20 s after thallium | AID 1716 | thallium flux rate (normalised fluorescence) at 10 µM | shares compounds with Cl transport mod;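 active = thallium flux rate significantly above the same plate's solvent-only control wells, beyond their mean plus 3 SD; inconclusive = the two replicate wells gave conflicting results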
KCC2 retest ouab = KCC2 (human) modulation, ouabain retest; shares compounds with Cl transport mod; HEK293-KCC2, thallium flux FluoZin2 fluorescence; bidirectional: low = inhibitor, high = activator; raw Tl+ flux slope (below DMSO = inhibition, above = activation) at 10 µM; hit rate 48% among 3,700; AID 1717;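 active = thallium flux slope beyond 3 SD from same-plate DMSO control mean in most replicates, usually higher, sometimes lower; inconclusive = repeat tests gave conflicting results; inactive = no significant difference from controls in most replicates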;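 also: slope of initial-normalized fluorescence between seconds 10 and 20 after thallium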
HEK counter2 = acts in parental HEK cells, second KCC2 counter-screen. thallium flux slope at 10 µM. HEK293 parental, thallium flux FluoZin-2 fluorescence slope. hit rate 33% among 3,700. shares compounds with Cl transport mod;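 active = thallium flux slope above the same plate's solvent-control mean plus 3 SD in both duplicate wells; inconclusive = duplicate wells that disagreed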;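 also: run without ouabain in cells lacking the KCC2 cotransporter; slope of fluorescence scaled to its starting value between 10 and 20 s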
* marks the source's active call; other numbers are inactive results; u = inconclusive; x = not tested or not shown. Hits are enriched below; roughly 3.3% of the tested compounds scored in any of these assays.

SMILES	PHOSPHO1 block	Efflux pump mplx	Cl transport mod	Calb FLC	H9c2 protect	KCC2 secondary	KCC2 bumet counter	KCC2 sec2	HEK counter1	KCC2 retest ouab	HEK counter2
O=C(NC(=S)Nc1ccc(CN2CCOCC2)cc1)c1cc2ccccc2o1	27.4	-0.1	12.4*	12.4	-4.3	0.00647	0.0162*	0.0324	0.0198*	0.0294*	0.015*
C/C(=N\NC(=O)c1cccc([N+](=O)[O-])c1)c1ccco1	-42.3	-0.1	12.4*	-9.5	2.1	0.00766	0.0246*	0.0378	0.0192*	0.0291*	0.0258*
CN1CCN(C(=O)/C=C/c2cn(-c3ccccc3)nc2-c2ccc3c(c2)OCCO3)CC1	23.3	0.3	-0.069	27.5	33.2	x	x	x	x	x	x
Cc1cc(C(=O)CSc2nnc(-c3ccc(Cl)cc3)n2C)c(C)n1CC1CCCO1 (centres undefined)	-81.8	-0.2	-1.02	-2.8	-6.4	x	x	x	x	x	x
CCOC(=O)c1nc(N/N=C/c2ccccc2)sc1Br	x	-0.2	x	-4.6	-4.9	x	x	x	x	x	x
CC(C)(C)NC(=O)C(=O)NNC(=O)C12CC3CC(CC(C3)C1)C2	15.9	-0.1	5.92*	-9.9	-3.7	u	0.0452*	0.0364*	0.0286*	0.0384*	0.0232*
Brc1ccc(Br)c2cnccc12	x	x	x	x	2.1	x	x	x	x	x	x
CC(Sc1n[nH]c(N)n1)C(=O)Nc1ccc(Cl)cn1 (centres undefined)	39.9	0.1	-0.269	0.9	-5.1	x	x	x	x	x	x
COc1ccc(S(=O)(=O)N(CCC(=O)O)Cc2ccccc2)cc1	32.0	0.0	-3.68*	-20.4	-4.4	0.00751	0.00466	0.0219*	0.0073	0.0148*	0.0103
Cc1ccc(N/N=C/c2c(C)c(C#N)c(=O)n(C)c2O)cc1C	-117.1	x	-3.95*	-6.8	6.7	0.0103	0.00645	0.0353	u	0.0191	0.0107
O=C(c1ccccc1Cc1ccccc1)N1CCN(S(=O)(=O)c2ccccc2[N+](=O)[O-])CC1	x	-0.1	x	10.2	-0.7	x	x	x	x	x	x
CC(=O)OCC1OC(c2ccccc2)C(OC(C)=O)C(OC(C)=O)C1OC(C)=O (centres undefined)	19.9	0.0	4.35*	2.3	1.7	0.00639	0.00498	u	0.00711	0.0175	0.0105
S=c1nc(C2CCCCC2)n(-c2ccccc2)[nH]1	28.3	0.2	126*	-22.0	-1.9	0.0546*	0.139*	0.0479*	0.0782*	0.112*	0.0308*
COc1cc(NC(=O)c2ccc(COc3ccccc3Br)o2)cc(OC)c1OC	-22.8	-0.5	x	-2.3	12.3	0.00549	0.00455	0.0246*	0.0061*	0.0154*	0.0104
Cc1cc(C)c(C)c(S(=O)(=O)N[C@@H](C)C(=O)OCC(=O)NC2CCCC(C)C2C)c1C (some centres undefined)	x	0.4	x	x	-8.1	x	x	x	x	x	x
O=C(Nn1c(O)c(C=C2N=c3ccccc3=N2)sc1=S)c1ccccc1	85.8*	-0.2	-3.5*	-3.9	9.7	0.00692	0.00448	0.022*	0.00749	0.0125*	0.0102
CC(C)(C)OC(=O)N[C@@H](COCc1ccccc1)C(=O)N[C@@H](CO)[C@H](O)[C@@H]1C[C@@H]1C(=O)NC1CCCCC1	-13.0	-0.1	x	5.8	4.4	x	x	x	x	x	x
O=C(C[C@@H]1C/C=C\CCC(=O)OC[C@@H]2CCCN2C1=O)N[C@@H](CO)Cc1ccccc1	x	-0.3	x	x	4.7	x	x	x	x	x	x
COc1cccc(CN(C)C(=O)c2cc(COc3c(F)cccc3F)on2)c1	22.6	0.1	x	50.8	1.7	0.00698	0.00372	0.0246*	u	0.0141*	0.00895
O=[N+]([O-])c1ccc(-c2nc(=S)c3c(o2)CCCC3)cc1	8.3	-0.1	34.1*	-2.4	-6.4	0.0183*	0.0266*	0.0382	0.0333*	0.0423*	0.0155*
